Results from ChEMBL document CHEMBL1961873, “Compounds: GSK PKIS; Assays: Nanosyn kinase panel” (2012).

Tests used:
[1] = target: Protein kinase C gamma type (Homo sapiens) (UniProt P05129); conditions: at 1 µM;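 further: each value is an averaged percent inhibition of the enzyme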
[2] = target: T1, Protein kinase C iota type (Homo sapiens) (UniProt P41743); conditions: at 0.1 µM
T1 sequence (whole entry): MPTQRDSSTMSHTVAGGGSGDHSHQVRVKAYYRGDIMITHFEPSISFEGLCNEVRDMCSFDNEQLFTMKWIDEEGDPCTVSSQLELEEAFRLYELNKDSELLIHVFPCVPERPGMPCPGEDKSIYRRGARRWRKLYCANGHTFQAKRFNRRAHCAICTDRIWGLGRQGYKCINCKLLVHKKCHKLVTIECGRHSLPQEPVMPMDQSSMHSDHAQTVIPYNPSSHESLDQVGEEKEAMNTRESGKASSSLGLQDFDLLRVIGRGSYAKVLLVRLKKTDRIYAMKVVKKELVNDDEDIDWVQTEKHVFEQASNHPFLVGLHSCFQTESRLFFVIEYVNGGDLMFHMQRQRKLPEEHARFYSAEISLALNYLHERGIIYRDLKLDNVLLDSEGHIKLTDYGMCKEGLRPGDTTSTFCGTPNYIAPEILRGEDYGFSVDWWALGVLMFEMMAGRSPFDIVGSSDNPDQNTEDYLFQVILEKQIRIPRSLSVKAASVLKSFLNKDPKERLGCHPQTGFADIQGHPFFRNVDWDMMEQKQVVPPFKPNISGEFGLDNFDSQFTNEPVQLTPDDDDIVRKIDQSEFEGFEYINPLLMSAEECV

[3] = target: T1, Protein kinase C iota type (Homo sapiens); conditions: at 1 µM
[4] = target: Protein kinase C theta type (Homo sapiens) (UniProt Q04759); conditions: at 0.1 µM
Sequence of Protein kinase C theta type (Homo sapiens) (Q04759 whole entry, looked up): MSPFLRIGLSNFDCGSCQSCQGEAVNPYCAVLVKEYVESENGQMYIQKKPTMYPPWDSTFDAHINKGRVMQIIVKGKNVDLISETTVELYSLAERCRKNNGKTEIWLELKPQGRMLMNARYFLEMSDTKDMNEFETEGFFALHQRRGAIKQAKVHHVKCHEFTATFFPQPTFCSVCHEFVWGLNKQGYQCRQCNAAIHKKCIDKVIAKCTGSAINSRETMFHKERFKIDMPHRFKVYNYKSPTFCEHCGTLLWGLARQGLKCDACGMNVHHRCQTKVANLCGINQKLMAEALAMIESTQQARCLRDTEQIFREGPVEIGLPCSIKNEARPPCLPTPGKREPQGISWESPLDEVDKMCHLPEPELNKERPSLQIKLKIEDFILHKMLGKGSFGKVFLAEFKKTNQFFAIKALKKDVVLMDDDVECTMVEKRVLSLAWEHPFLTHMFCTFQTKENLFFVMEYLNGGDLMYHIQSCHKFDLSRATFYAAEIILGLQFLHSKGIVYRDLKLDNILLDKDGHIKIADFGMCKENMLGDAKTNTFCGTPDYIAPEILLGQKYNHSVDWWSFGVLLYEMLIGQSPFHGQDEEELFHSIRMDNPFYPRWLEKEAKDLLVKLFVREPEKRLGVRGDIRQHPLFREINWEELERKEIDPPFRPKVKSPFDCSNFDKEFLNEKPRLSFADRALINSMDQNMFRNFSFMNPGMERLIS

[5] = target: Protein kinase C theta type (Homo sapiens) (UniProt Q04759); conditions: at 1 µM
[6] = target: Protein kinase C beta type (Homo sapiens) (UniProt P05771); conditions: at 0.1 µM
Sequence of Protein kinase C beta type (Homo sapiens) (P05771 2-671 limits assumed): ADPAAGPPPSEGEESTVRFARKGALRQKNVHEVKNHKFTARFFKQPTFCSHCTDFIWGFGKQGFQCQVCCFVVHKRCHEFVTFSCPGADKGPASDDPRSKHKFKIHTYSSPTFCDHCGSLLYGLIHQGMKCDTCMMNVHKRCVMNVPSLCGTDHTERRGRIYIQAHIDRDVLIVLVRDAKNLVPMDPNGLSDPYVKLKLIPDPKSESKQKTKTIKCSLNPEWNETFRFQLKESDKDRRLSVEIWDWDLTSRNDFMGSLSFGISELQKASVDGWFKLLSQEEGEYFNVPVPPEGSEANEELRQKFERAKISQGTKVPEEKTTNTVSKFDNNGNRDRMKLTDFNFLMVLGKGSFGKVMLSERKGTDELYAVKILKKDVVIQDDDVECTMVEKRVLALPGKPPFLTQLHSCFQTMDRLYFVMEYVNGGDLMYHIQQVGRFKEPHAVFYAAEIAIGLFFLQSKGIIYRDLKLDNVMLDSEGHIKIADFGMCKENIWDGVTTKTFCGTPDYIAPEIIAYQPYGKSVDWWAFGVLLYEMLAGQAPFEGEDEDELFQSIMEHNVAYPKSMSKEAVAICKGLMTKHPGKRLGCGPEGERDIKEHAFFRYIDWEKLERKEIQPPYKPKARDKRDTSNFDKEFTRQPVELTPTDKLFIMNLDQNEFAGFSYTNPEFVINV

[7] = target: Protein kinase C beta type (Homo sapiens) (UniProt P05771); conditions: at 1 µM
[8] = target: T2, Serine/threonine-protein kinase D1 (Homo sapiens) (UniProt Q15139); conditions: at 0.1 µM
T2 sequence (whole entry): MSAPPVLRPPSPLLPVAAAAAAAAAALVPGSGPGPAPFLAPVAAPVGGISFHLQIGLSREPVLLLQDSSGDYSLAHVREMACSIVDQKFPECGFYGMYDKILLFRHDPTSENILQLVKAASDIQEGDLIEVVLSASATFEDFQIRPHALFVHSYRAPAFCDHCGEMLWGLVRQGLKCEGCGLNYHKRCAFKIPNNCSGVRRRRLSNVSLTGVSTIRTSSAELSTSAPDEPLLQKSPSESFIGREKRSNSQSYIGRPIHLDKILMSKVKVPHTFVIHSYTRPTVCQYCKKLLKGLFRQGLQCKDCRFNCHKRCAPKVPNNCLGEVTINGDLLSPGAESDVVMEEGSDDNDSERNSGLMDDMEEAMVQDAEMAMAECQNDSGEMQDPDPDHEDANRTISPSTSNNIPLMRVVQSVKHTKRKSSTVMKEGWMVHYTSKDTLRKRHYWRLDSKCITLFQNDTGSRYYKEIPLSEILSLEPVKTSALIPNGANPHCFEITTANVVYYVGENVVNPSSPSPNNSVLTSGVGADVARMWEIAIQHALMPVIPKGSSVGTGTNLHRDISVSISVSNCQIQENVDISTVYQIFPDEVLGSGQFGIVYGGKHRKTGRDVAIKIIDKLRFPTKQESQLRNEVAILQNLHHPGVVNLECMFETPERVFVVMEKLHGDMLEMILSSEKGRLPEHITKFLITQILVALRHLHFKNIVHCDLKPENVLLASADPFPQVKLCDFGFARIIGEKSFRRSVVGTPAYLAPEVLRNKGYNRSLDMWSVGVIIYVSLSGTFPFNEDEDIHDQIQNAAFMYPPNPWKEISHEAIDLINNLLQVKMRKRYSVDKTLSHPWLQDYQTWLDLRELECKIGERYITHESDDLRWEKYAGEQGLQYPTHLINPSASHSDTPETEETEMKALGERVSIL

[9] = target: T2, Serine/threonine-protein kinase D1 (Homo sapiens); conditions: at 1 µM
[10] = target: T3, Serine/threonine-protein kinase D2 (Homo sapiens) (UniProt Q9BZL6); conditions: at 0.1 µM
T3 sequence (whole entry): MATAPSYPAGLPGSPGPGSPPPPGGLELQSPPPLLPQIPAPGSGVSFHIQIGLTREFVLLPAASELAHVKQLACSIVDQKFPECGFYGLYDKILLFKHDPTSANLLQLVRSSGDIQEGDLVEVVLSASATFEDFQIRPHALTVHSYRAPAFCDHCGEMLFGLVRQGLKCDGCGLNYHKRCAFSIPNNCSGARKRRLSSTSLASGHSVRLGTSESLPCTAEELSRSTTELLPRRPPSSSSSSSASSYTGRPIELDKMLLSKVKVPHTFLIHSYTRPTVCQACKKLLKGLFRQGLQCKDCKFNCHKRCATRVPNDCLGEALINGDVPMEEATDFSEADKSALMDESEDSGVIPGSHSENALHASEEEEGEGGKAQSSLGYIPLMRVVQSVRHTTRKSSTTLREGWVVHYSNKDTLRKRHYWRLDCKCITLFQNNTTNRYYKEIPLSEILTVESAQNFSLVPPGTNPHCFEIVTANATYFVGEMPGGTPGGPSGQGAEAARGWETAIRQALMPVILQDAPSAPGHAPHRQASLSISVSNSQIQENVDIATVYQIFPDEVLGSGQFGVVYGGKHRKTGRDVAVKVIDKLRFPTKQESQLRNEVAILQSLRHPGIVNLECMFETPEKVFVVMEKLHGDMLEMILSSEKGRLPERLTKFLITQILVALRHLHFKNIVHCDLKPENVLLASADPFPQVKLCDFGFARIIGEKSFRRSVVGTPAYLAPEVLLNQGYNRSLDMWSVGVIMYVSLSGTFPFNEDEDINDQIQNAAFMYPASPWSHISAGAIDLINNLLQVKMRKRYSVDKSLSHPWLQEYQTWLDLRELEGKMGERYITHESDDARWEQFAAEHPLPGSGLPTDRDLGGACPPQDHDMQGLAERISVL

[11] = target: T3, Serine/threonine-protein kinase D2 (Homo sapiens); conditions: at 1 µM
[12] = target: T4, Serine/threonine-protein kinase D3 (Homo sapiens) (UniProt O94806); conditions: at 0.1 µM
T4 sequence (whole entry): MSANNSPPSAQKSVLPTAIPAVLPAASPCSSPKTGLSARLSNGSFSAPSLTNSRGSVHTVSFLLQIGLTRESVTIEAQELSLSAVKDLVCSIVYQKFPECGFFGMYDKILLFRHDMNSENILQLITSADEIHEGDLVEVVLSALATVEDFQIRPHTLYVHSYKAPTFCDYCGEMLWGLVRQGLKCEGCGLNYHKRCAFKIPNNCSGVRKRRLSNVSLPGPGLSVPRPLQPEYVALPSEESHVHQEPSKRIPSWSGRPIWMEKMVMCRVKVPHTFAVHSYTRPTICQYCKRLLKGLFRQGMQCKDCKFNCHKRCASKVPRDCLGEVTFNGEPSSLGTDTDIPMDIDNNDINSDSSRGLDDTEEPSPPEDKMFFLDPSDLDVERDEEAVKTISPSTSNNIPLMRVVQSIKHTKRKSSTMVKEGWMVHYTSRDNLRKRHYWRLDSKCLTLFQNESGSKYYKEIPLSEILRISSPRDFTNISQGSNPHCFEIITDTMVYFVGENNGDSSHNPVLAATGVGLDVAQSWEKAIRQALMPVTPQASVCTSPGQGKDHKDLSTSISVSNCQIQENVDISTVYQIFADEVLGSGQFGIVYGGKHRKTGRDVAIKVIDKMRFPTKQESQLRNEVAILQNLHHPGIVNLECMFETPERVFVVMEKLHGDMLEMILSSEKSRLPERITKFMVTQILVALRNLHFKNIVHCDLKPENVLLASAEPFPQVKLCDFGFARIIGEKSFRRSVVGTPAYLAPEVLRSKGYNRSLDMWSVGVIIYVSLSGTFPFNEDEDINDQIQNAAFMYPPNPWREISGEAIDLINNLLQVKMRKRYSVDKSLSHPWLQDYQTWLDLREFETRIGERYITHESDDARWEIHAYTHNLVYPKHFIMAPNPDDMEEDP

[13] = target: T4, Serine/threonine-protein kinase D3 (Homo sapiens); conditions: at 1 µM
[14] = target: T5, cGMP-dependent protein kinase 1 (Homo sapiens) (UniProt Q13976); conditions: at 0.1 µM
T5 sequence (whole entry): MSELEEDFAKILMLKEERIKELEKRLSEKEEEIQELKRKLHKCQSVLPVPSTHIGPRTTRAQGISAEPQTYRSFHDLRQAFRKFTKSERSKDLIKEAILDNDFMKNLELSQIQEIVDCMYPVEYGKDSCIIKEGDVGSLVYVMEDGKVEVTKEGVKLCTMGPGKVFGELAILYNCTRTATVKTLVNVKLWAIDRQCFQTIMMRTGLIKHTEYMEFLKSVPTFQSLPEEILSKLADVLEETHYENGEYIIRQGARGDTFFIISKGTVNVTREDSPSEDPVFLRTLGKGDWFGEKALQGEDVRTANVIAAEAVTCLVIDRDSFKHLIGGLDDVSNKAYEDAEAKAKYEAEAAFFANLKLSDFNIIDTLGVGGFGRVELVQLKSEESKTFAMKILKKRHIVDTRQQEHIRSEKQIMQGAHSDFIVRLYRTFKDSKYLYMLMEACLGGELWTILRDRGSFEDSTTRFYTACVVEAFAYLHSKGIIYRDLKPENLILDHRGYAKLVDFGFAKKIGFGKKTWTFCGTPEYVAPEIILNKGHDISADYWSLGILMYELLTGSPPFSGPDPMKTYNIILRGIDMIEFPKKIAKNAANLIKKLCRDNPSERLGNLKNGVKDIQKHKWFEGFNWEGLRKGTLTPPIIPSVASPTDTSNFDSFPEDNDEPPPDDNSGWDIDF

[15] = target: T5, cGMP-dependent protein kinase 1 (Homo sapiens); conditions: at 1 µM
[16] = target: T6, cGMP-dependent protein kinase 2 (Homo sapiens) (UniProt Q13237); conditions: at 0.1 µM
T6 sequence (whole entry): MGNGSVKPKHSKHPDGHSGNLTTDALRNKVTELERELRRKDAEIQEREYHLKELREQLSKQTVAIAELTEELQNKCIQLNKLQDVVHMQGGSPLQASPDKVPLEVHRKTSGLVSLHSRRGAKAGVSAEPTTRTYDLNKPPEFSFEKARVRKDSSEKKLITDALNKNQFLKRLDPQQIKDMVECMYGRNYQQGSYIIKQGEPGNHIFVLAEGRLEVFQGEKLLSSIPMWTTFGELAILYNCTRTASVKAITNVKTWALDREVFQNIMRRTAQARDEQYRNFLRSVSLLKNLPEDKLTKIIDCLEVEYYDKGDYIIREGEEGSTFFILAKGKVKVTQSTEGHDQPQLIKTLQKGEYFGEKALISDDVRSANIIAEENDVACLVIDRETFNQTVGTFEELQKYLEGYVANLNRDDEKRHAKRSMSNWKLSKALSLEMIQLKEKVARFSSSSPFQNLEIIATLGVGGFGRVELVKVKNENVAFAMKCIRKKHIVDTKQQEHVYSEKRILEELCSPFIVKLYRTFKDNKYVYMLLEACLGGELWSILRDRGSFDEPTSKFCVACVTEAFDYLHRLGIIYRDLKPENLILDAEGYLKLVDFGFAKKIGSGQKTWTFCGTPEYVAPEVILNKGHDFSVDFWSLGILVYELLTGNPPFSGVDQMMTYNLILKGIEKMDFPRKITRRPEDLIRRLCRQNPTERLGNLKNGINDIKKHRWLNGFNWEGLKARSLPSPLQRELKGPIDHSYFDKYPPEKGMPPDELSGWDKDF

[17] = target: T6, cGMP-dependent protein kinase 2 (Homo sapiens); conditions: at 1 µM
[18] = target: T7, cAMP-dependent protein kinase catalytic subunit PRKX (Homo sapiens) (UniProt P51817); conditions: at 0.1 µM
T7 sequence (whole entry): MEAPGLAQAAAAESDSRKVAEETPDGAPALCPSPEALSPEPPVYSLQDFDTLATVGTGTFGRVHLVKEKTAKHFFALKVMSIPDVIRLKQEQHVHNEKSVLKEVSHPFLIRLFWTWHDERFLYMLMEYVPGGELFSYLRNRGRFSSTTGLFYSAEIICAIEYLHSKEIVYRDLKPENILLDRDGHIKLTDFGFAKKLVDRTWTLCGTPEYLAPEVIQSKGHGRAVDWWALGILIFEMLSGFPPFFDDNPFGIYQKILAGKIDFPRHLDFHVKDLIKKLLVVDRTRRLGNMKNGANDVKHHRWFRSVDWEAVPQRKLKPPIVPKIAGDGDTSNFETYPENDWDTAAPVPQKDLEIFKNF

[19] = target: T7, cAMP-dependent protein kinase catalytic subunit PRKX (Homo sapiens); conditions: at 1 µM
[20] = target: Rho-associated protein kinase 1 (Homo sapiens) (UniProt Q13464); conditions: at 0.1 µM;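 further: values are mean percent inhibition of ROCK1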
Sequence of Rho-associated protein kinase 1 (Homo sapiens) (Q13464 2-1354 limits assumed): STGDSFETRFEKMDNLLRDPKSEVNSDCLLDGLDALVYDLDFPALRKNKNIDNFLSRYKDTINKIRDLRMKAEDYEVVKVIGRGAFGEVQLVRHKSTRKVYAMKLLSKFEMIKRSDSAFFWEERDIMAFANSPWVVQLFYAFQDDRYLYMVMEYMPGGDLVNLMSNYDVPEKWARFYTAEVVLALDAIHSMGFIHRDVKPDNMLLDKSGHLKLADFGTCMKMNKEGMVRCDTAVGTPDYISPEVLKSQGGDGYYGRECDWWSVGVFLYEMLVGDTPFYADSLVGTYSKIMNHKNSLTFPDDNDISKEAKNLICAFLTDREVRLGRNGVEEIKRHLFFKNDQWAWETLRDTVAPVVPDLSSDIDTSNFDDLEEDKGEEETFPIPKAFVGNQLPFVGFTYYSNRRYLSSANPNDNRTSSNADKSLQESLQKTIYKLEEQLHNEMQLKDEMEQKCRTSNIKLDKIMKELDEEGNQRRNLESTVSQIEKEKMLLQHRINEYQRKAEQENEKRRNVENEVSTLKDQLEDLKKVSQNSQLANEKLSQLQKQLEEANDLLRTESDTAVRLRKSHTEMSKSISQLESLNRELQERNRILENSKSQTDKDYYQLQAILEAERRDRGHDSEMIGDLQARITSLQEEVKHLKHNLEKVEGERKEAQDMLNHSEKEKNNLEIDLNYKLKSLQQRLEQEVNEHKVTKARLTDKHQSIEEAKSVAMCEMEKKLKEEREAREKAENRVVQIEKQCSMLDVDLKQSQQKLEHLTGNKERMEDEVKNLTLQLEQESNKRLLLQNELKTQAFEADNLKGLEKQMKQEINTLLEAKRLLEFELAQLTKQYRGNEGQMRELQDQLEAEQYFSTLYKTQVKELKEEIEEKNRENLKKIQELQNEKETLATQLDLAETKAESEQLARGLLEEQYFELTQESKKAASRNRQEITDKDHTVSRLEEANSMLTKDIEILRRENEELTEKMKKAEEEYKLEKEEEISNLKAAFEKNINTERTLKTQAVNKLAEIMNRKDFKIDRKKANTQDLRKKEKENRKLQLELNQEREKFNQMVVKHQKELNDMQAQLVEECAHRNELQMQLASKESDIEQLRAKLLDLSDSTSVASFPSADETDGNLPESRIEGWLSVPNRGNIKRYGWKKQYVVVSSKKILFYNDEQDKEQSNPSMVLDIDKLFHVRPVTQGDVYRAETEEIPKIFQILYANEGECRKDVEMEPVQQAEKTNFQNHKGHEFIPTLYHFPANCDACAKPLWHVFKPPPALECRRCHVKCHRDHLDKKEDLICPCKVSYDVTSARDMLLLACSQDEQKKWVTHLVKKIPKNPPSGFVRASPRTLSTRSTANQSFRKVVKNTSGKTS

Row | Compound | inhibition [1] [%] | inhibition [2] [%] | inhibition [3] [%] | inhibition [4] [%] | inhibition [5] [%] | inhibition [6] [%] | inhibition [7] [%] | inhibition [8] [%] | inhibition [9] [%] | inhibition [10] [%] | inhibition [11] [%] | inhibition [12] [%] | inhibition [13] [%] | inhibition [14] [%] | inhibition [15] [%] | inhibition [16] [%] | inhibition [17] [%] | inhibition [18] [%] | inhibition [19] [%] | inhibition [20] [%]
1 | Cc1nc(-c2ccccc2)n2nc(NCCCN3CCOCC3)ncc12 | 4.35 | -0.08 | -1.15 | 1.47 | -0.08 | 1.18 | 2.05 | 2.52 | 3.13 | 2.7 | 2.01 | 1.88 | 2.23 | 1.36 | 3.22 | 1.49 | 3.07 | 2.28 | 1.01 | 0.46
2 | COc1cccc(-n2ncc3c(N/N=C/c4ccc(C)cc4)ncnc32)c1 | -9.04 | 1.65 | 1.86 | 3.03 | 4.16 | 1.4 | 2.79 | 6.31 | 10.7 | 6.6 | 8.29 | 5.18 | 9.61 | 3.66 | 7.27 | 3.43 | 5.99 | 2.31 | 4.53 | 3.27
3 | Cc1ccc(NC(=O)CC2CC2)cc1-c1ccc(C(=O)NCC2CC2)cc1 | 6.55 | 0.93 | -0.03 | 2.09 | 2.23 | 1 | 2.35 | 2.3 | 3.9 | 2.89 | 3.78 | 3.15 | 3.66 | 2.45 | 1.88 | 1.38 | 2.64 | 1.92 | 2.19 | 1
